This passage reports activation results from PubChem BioAssay AID743398 (Broad Institute, 2014).

Among all 300,000 compounds or so, about 3,600 (1.2%) were called active. The full list was thinned out, with actives kept by preference. A number with no mark means an inactive call. Rule as the data show it: active = activation above about 30% (passing the limit was not always enough); inconclusive = no clear call, values can overlap the other calls.

The assay is described as follows: Wnt/beta-catenin pathway activators, primary screen, cell-based, plate reader, single point (AID 743398).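 Also: 0% = neutral control wells and 100% = positive control wells.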 As to conditions: Wnt/beta-catenin reporter cell assay, activator, at 9.35 µM, hits give high values.
For the molecule `Cc1cc(=O)oc2c3c(cc(OCC(=O)NCC(O)c4ccccc4)c12)OC(C)(C)CC3` (stereo not given), the activation is -1.47%.
With `CC(NC(=O)Nc1ccc2c(c1)OCO2)c1ccncc1` (stereo not given), the activation was 9.83%.
`Cc1nc2c(OCc3ccc(Cl)cc3Cl)cccn2c1N(C)CC1CC1`: the activation is -3.96%.
On to `O=C(COc1ccc(/C=N/NC(=O)c2ccc(O)cc2)cc1)Nc1ccc([N+](=O)[O-])cc1`, for which the activation is 46.5% (active).
On to `COc1cccc(NC(=O)C2(C)CCN2C(=O)CCC2CCCC2)c1` (stereo not given), for which the activation was -2.67%.
For `CC(=O)c1ccc(-c2cnc3c(NC=O)cc(-c4cccc(NS(C)(=O)=O)c4)cn23)cc1`, the activation is 1.57%.
Consider `CC1CCCCC1NC(=O)Cn1c(=O)cnc2ccccc21` (stereo not given), for which the activation was -3.58%.
As for `COc1ccc(Cn2c(-c3ccc(Cl)cc3)c[n+]3ccccc23)cc1`, the activation was 68.9% (active).
Regarding `CCCCCCn1c(=O)n2n(c1=O)C[C@]1(OC(=O)NCc3ccc(OC)c(OC)c3)CN(S(=O)(=O)c3ccc(C)cc3)C[C@]1(O)C2`, the activation is -4.95%.
On to `CCc1ccccc1NC(=O)CSc1nnc([C@@H](NC(=O)OC(C)(C)C)C(C)CC)o1` (stereo not given in full), for which the activation is 31.4% (active).
For `O=C(Nc1nc2ccc([N+](=O)[O-])cc2s1)c1ccncc1`, the activation is 34.4% (active).
Take `CCCCc1c(-c2ccc(Cl)cc2)ncn1CCc1ccccc1OC`: the activation was -10.4%.
In the case of `CCN(CC)C(=O)C1=C(C)N(Cc2ccc(F)cc2)C(=O)C(CC(=O)NCc2cccc3ccccc23)C1` (stereo not given), the activation was -3.01%.
Take `O=C(c1ccc(Cl)cc1)n1cnc2ccccc21`: the activation was 0.992%.
Turning to `Oc1ccc(CN2CCN(c3ncccn3)CC2)cc1`, the activation is -0.601%.
Regarding `O=C(CSC(=S)N1CCCCC1)c1c(F)cccc1F`, the activation was 58.4% (active).
As to `COC(=O)Cc1nnn2c1[C@H](C)[C@@H](OC)c1cc(Br)ccc1-2`, the activation was 2.78%.
The same measure for `CCN(CC)C(=O)CSc1ncnc2c1cnn2-c1ccccc1`: 61.3% (active); for `Cc1cccc(N2C(=O)c3ccc(C(=O)Nc4cccc(C(=O)O)c4)cc3C2=O)c1`: 3.97%; for `Cc1cccc(C)c1NC(=O)COC(=O)c1c(C)nn(-c2ccccc2)c1C`: 2.07%.
For `CC1(C(=O)NCc2ccc3c(c2)OCO3)CCN1C(=O)Cc1cccc2ccccc12` (stereo not given) the value was 12.9%; for `O=C(O)c1ccc2c(c1)C(=O)N(NC(=O)c1ccc(O)cc1)C2=O`, -0.273%; for `COC(=O)c1ccc(NC(=O)c2ccco2)cc1`, 58% (active).
For the molecule `COc1cccc(/C=C2\SC(=S)N(CCCC(=O)N3CCOCC3)C2=O)c1`, the activation was 3.86%.
On to `CCOC(=O)N(C)c1c(CC)nc2c(OCc3ccccc3C(=O)OC)cccn12`, for which the activation was 4.08%.
In the case of `CC(=NNC(N)=O)c1ccc(Cl)c(-n2cccc2)c1`, the activation is -7.68%.
On to `COc1ccc(C2=NN(C(C)=O)C(c3ccccc3)C2)cc1` (stereo not given), for which the activation was 3.24%.
The same measure for `O=C(Nc1ccc(Cl)cn1)c1ccc2c(c1)OCCO2`: 24.2%; for `CNC(=O)c1ccc(CN(C)C(=O)c2cc(C3CC3)nc3c2cnn3C(C)C)cc1`: 7.06%; for `O=C(NCc1ccccc1Cl)c1csc([C@@H]2O[C@H](CO)[C@@H](O)[C@H]2O)n1`: -2.52%.
With `COc1ccccc1Cc1c(-c2ccc(F)cc2)nc2ccc(C)cn12`, the activation was 13%.
The same measure for `COc1cc(/C=N/Nc2nc3ccccc3s2)ccc1O`: 76.9% (active); for `COC(=O)C1=C(C)N(Cc2ccccc2C(F)(F)F)C(=NCc2ccc(C(F)(F)F)cc2)NC1c1ccc(F)cc1` (stereo not given): -3.9%.
As for `Clc1cccc2c1C1CC2CCN1Cc1ccccc1` (stereo not given), the activation is -2.22%.
With `CCCCCCN1CCN(C2CN(Cc3cn(Cc4ccc(F)cc4)nn3)S(=O)(=O)C2)CC1` (stereo not given), the activation was -5.62%.
The same measure for `O=C(NC1CCCCCCC1)c1cccs1`: 9.38%.
The same measure for `O=C(NNc1ncnc2c1cnn2-c1ccccc1)c1ccco1`: 0.184%; for `CCOC(=O)C1=CC[C@@H](c2ccncc2)N(S(=O)(=O)c2ccc(C)cc2)C1`: -0.651%.
The same measure for `CCOC(=O)[C@]12CCC=C1N(Cc1cccc3ccccc13)C(=O)[C@H](CC(=O)NCc1cccc(C(F)(F)F)c1)C2`: -1.93%.
In the case of `N#Cc1cccc(C(=O)NCC2CCN(C(=O)C(=O)c3cc4ccccc4o3)CC2)c1`, the activation is -4.03%.
In the case of `c1ccc2sc(NN=C3CCCC3)nc2c1`, the activation is 52.4% (active).
For the molecule `O=C(CSC(=S)N1CCOCC1)c1ccccc1`, the activation is 9.4%.
Turning to `CCc1cccc(CC)c1N1C(=O)CC(Sc2ccccc2N)C1=O` (stereo not given), the activation was 2.41%.
In the case of `Cc1ccc(Cc2c(-c3ccc(Cl)cc3)nc3c4ccccc4ccn23)cc1`, the activation is -0.0465%.
For `CC(=O)c1ccc(Nc2nc(C(N)c3ccccc3Cl)cs2)cc1` (stereo not given) the value was -4.58%; for `O=C1Nc2ccccc2-n2nnnc2C1N1CCN(c2cccc(C(F)(F)F)n2)CC1` (stereo not given), -4.31%.
As for `CC1CCN(C(=O)c2ncn3c2C(=O)N[C@@H](C)C3)CC1`, the activation was -1.28%.
Regarding `O=C(C(=O)N1CCC(CNC(=O)c2cccnc2Cl)CC1)c1cccs1`, the activation is 2.94%.
Take `COc1cccc(C(=O)Nc2ccc(N3CCN(C(=O)c4ccco4)CC3)cc2)c1`: the activation is -1.7%.
For `COc1cccc(-c2cc3nc(NCCOc4ccccc4Cl)n(C)c(=O)c3s2)c1` the value was 0.348%.
With `COc1cccc(C(O)c2ncc(-c3ccc4ccccc4c3)[nH]2)c1` (stereo not given), the activation is 0.0285%.
For `O=C1c2ccccc2NC(c2ccccn2)N1NS(=O)(=O)c1ccccc1` (stereo not given) the value was 31% (active); for `O=C(NCc1ccccc1)[C@@H]1CCCN1C(=O)[C@H]1CCCN1C(=O)c1cccc(Cl)c1`, 3.03%; for `NC(=O)COC(=O)/C=C/c1ccc2ccccc2n1`, 48.3% (active).
Regarding `Cc1cccc(-c2noc(-c3ccc(F)cc3)n2)c1`, the activation is 51% (active).
For `NC(=O)c1ccccc1N(Cc1ccccc1)S(=O)(=O)c1ccccc1` the value was 30% (active).
On to `O=C(c1ccncc1)N1CCN(c2ccc3ccccc3n2)CC1`, for which the activation was 3.16%.
As for `CC(C)NC(=O)N1Cc2cc(C(=O)NCC(F)(F)F)nc(-c3cccc(-c4cc5ccccc5o4)c3)c2[C@@H]1CCO`, the activation was -2.74%.
As to `CC(NC(=O)COC(=O)c1cc(=O)[nH]c2ccccc12)c1ccccc1` (stereo not given), the activation was -11.1%.
The same measure for `O=CNc1cc(-c2ccc(C(=O)N3CCOCC3)cc2)cn2c(-c3ccc(F)cc3)cnc12`: -3.58%; for `Cc1ccccc1S(=O)(=O)N1[C@@H](c2cccc(Cl)c2)C(C(=O)OC(C)(C)C)=CC[C@H]1c1ccc(Cl)cc1`: -9.66%; for `O=C(NNC(=O)C1CCCC1)c1ccc(F)cc1`: -1.64%.
`COc1ccc(OC)c(NC(=O)C2CCCN2S(=O)(=O)c2ccc3c(c2)CC(C)N3C(C)=O)c1` (stereo not given): the activation was -5.88%.
For `Cc1c(NC(=O)Nc2ccccc2)cccc1[N+](=O)[O-]` the value was 1.75%; for `CC(C)(C)n1cnnc1Sc1ccc([N+](=O)[O-])cn1`, 37.4% (active).
For `CN(C)c1ccnc2sc(C(=O)c3ccccc3)c(N)c12`, the activation was 79.3% (active).
Turning to `Cn1c(CCN2CCCC2)nc2cc(NS(=O)(=O)c3ccccc3)ccc21`, the activation was 2.48%.
`O=C(NC1CCCCC1)C(c1cc2ccccc2o1)n1c(=O)c(-c2ccco2)nc2ccccc21` (stereo not given): the activation was 2.44%.
On to `COc1cccc(/C=C/c2ccc3ccccc3n2)c1OC(C)=O`, for which the activation is -2.71%.
As for `Cc1ccc(CSc2nnc(-c3cnccn3)n2C)cc1`, the activation is 2.04%.
With `CC(C)(C)S(=O)N1Cc2cc(C(=O)NCCCN3CCOCC3)nc(-c3cccc(-c4cc5ccccc5o4)c3)c2[C@H]1CCO` (stereo not given in full), the activation is -3.72%.
The same measure for `Cn1cccc1C(=O)OCC(=O)c1ccc(Br)s1`: 47.9% (active).
As to `Cc1nc2ccc(NC(=O)C3CCCCC3)cc2s1`, the activation is 15.2%.
For `CCOc1ccc2cc(C#N)c(SCC(=O)OC)nc2c1` the value was 86% (active); for `COC(=O)C1=C(C)N(Cc2cccc(C(F)(F)F)c2)C(=NCc2ccccc2)NC1c1ccccc1C(F)(F)F` (stereo not given), -15.6%; for `CCOc1ccc2nc(N3CCCN(C(=O)Nc4ccccc4C)CC3)c(C#N)cc2c1`, -1.99%.
The same measure for `CC(C)Cc1cc(C(=O)Nc2cc(Br)ccc2O)no1`: 44.3% (active).
Take `Cc1ccc(OCC(=O)Nc2nnc(-c3ccco3)s2)cc1`: the activation was -0.584%.
`O=c1oc2ccccc2c(=O)c2ccccc12`: the activation is -3.29%.
As for `Cc1c(C(=O)N2CCCc3ccccc32)sc2nc(-c3ccccc3)cn12`, the activation is 51.4% (active).
In the case of `COc1cccc(CC(=O)N2CCN(C(=O)C(=O)c3cccc(C(F)(F)F)c3)CC2)c1`, the activation was -3.95%.
As to `COCc1cc(N2CCN(C(=O)OC(C)(C)C)C[C@@H]2C)ccc1N1CCN(Cc2ccccc2)[C@H](C)C1`, the activation is -6.08%.
For `O=C(N/N=C/c1ccc([N+](=O)[O-])o1)c1cn(-c2ccccc2)nc1-c1ccc(F)cc1`, the activation is -0.879%.
As to `O=C(c1cc(COc2cccc(C(F)(F)F)c2)on1)N1CCSCC1`, the activation was 1.55%.
`COc1cccc(CNC(=O)[C@H]2CCCN2C(=O)[C@H]2CCCN2C(=O)c2ccc(F)cc2)c1`: the activation was -3.18%.
For `COc1ccc(-c2cn3cccnc3n2)cc1` the value was 26.2%; for `Cc1cccc(CNC(=O)c2sc(=O)n(Cc3ccccc3C)c2C)c1`, -2.16%.
In the case of `Cc1nc(C)c(-c2csc(NCCc3ccccc3)n2)s1`, the activation is 10.9%.
`CCCc1cc(=O)n2[nH]c(C)c(-c3ccc(Cl)cc3)c2n1`: the activation is -2.59%.
Turning to `CCOC(=O)c1sc(NC(=O)COc2ncnc3ccccc23)c(C(=O)OCC)c1C`, the activation was -6.66%.
